Data from PubChem BioAssay (EPA / NIEHS).
“And” between values parts separate entries of the source, which are not always exact repeats. Equal entries are not always repeated. The source made the active and inactive calls. The calls were made as follows: active = hit-call score of the fitted dose curve at least 0.9, where 1 is the maximum; inactive = score below 0.9.

Key:
[1] = read-out: Vascular endothelial growth factor receptor 2 (Homo sapiens) (UniProt P35968); experiment: BSK_4H_VEGFRII: BioMAP Diversity Plus: 4H Assay for Vascular endothelial growth factor receptor 2 (VEGFR2) Biomarker Activity (AID 2283031); conditions: primary human endothelial cells (HUVEC); actives raise or lower the signal
Summary of the method: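 Primary human umbilical vein endothelial cells (4H system), 24 h exposure; cell-surface VEGFR2 measured by ELISA. Bidirectional fitting versus DMSO; cytotoxicity checked in parallel by SRB total-protein staining.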

[2] = read-out: Vascular cell adhesion molecule 1 (VCAM1), VCAM1 (gene 7412); experiment: BSK_4H_VCAM1: BioMAP Diversity Plus: 4H Assay for Vascular cell adhesion molecule 1 (VCAM1) Biomarker Activity (AID 2283033); conditions: primary human endothelial cells (HUVEC); actives raise or lower the signal;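 also: cell-surface VCAM-1 protein measured by ELISA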
Summary of the method: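 Chemicals are added to primary human umbilical vein endothelial cells. After 24 h, VCAM-1 levels are measured by ELISA. Values come from bidirectional fitting referenced to DMSO.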

[3] = read-out: Interferon-gamma inducible Protein 10 (IP10), CXCL10 (gene 3627); experiment: BSK_BE3C_IP10: BioMAP Diversity Plus: BE3C Assay for Interferon-gamma inducible Protein 10 (IP10) Biomarker Activity (AID 2283034); conditions: primary human bronchial epithelial cells; actives raise or lower the signal
Summary of the method: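 IP-10 quantified by ELISA serves as the endpoint. Cells: primary human bronchial epithelium, read 24 h after compound addition. Activity is derived by bidirectional fitting with DMSO as negative control.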

[4] = read-out: Monokine induced gamma interferon (MIG), CXCL9 (gene 4283); experiment: BSK_BE3C_MIG: BioMAP Diversity Plus: BE3C Assay for Monokine induced gamma interferon (MIG) Biomarker Activity (AID 2283035); conditions: primary human bronchial epithelial cells; actives raise or lower the signal;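 also: MIG protein measured by ELISA in BE3C cultures after 24 h of dosing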
Summary of the method: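 hu bronchial epithelial 1° cells, 24 h cpd; MIG by ELISA; bidirectional fit, DMSO = baseline.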

[5] = read-out: Transforming growth factor beta 1 (TGFb1), TGFB1 (gene 7040); experiment: BSK_BE3C_TGFb1: BioMAP Diversity Plus: BE3C Assay for Transforming growth factor beta 1 (TGFb1) Biomarker Activity (AID 2283036;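 also: TGF-b1 protein level measured by ELISA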); conditions: primary human bronchial epithelial cells; actives raise or lower the signal
Summary of the method: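 Bronchial epithelial primary cells are treated with test chemical, then TGF-b1 is quantified by ELISA after 24 hours. Values derive from bidirectional fitting against DMSO, with cytotoxicity checked by SRB staining in parallel cultures.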

[6] = read-out: Plasminogen activator inhibitor-1 (PAI1), SERPINE1 (gene 5054); experiment: BSK_BE3C_PAI1: BioMAP Diversity Plus: BE3C Assay for Plasminogen activator inhibitor-1 (PAI1) Biomarker Activity (AID 2283037); conditions: primary human bronchial epithelial cells; actives raise or lower the signal
Summary of the method: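 Values derive from bidirectional fitting against DMSO baseline of PAI-1 levels, measured by ELISA in human bronchial epithelial cells 24 h after compound addition.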

[7] = read-out: urokinase plasminogen activator (uPA), PLAU (gene 5328); experiment: BSK_BE3C_uPA: BioMAP Diversity Plus: BE3C Assay for urokinase plasminogen activator (uPA) Biomarker Activity (AID 2283038); conditions: primary human bronchial epithelial cells; actives raise or lower the signal;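 also: uPA protein level quantified by ELISA in cell cultures; uPA read one day after compound addition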
Summary of the method: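 Primary human bronchial epithelial cells, uPA measured by ELISA 24 h after dosing. Bidirectional change relative to DMSO; cytotoxicity checked in parallel cultures by sulforhodamine B total-protein staining.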

[8] = read-out: Urokinase-type plasminogen activator receptor (uPAR), PLAUR (gene 5329); experiment: BSK_BE3C_uPAR: BioMAP Diversity Plus: BE3C Assay for Urokinase-type plasminogen activator receptor (uPAR) Biomarker Activity (AID 2283039); conditions: primary human bronchial epithelial cells; actives raise or lower the signal;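 also: uPAR protein level measured by ELISA on the cells; cells exposed to compound for one day before measurement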
Summary of the method: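 Steps: dose human primary bronchial epithelial cells, incubate 24 h, measure uPAR by ELISA, then fit gain- or loss-of-signal response bidirectionally relative to DMSO.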

[9] = read-out: Interleukin-6 (IL6), IL6 (gene 3569); experiment: BSK_CASM3C_IL6: BioMAP Diversity Plus: CASM3C Assay for Interleukin-6 (IL6) Biomarker Activity for (AID 2283040); conditions: primary human coronary artery smooth muscle cells; actives raise or lower the signal
[10] = read-out: Tissue plasminogen activator (tPA), PLAT (gene 5327); experiment: BSK_BE3C_tPA: BioMAP Diversity Plus: BE3C Assay for Tissue plasminogen activator (tPA) Biomarker Activity (AID 2283041); conditions: primary human bronchial epithelial cells; actives raise or lower the signal
Summary of the method: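 Gain- or loss-of-signal in tPA, measured by ELISA, derived by bidirectional fitting against DMSO. Cells: human primary bronchial epithelial; read at 24 h after chemical dosing.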

[11] = read-out: Interleukin-8 (IL8), CXCL8 (gene 3576); experiment: BSK_CASM3C_IL8: BioMAP Diversity Plus: CASM3C Assay for Interleukin-8 (IL8) Biomarker Activity (AID 2283042); conditions: primary human coronary artery smooth muscle cells; actives raise or lower the signal;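 also: IL-8 protein level quantified by ELISA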
[12] = read-out: Human Leukocyte Antigen - DR isotype (HLADR), HLA-DRA (gene 3122); experiment: BSK_CASM3C_HLADR: BioMAP Diversity Plus: CASM3C Assay for Human Leukocyte Antigen - DR isotype (HLADR) Biomarker Activity (AID 2283043); conditions: primary human coronary artery smooth muscle cells; actives raise or lower the signal;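 also: cell-surface HLA-DR protein level quantified by ELISA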
[13] = read-out: Macrophage colony-stimulating factor (MCSF), CSF1 (gene 1435); experiment: BSK_CASM3C_MCSF: BioMAP Diversity Plus: CASM3C Assay for Macrophage colony-stimulating factor (MCSF) Biomarker Activity (AID 2283044); conditions: primary human coronary artery smooth muscle cells; actives raise or lower the signal;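 also: M-CSF protein amount quantified by ELISA after 24 h exposure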
[14] = read-out: Low-density lipoprotein receptor (LDLR), LDLR (gene 3949); experiment: BSK_CASM3C_LDLR: BioMAP Diversity Plus: CASM3C Assay for Low-density lipoprotein receptor (LDLR) Biomarker Activity (AID 2283045); conditions: primary human coronary artery smooth muscle cells; actives raise or lower the signal;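 also: LDLR protein level on the cell surface quantified by ELISA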
[15] = read-out: Monocyte Chemoattractant Protein-1 (MCP1), CCL2 (gene 6347); experiment: BSK_CASM3C_MCP1: BioMAP Diversity Plus: CASM3C Assay for Monocyte Chemoattractant Protein-1 (MCP1) Biomarker Activity (AID 2283046); conditions: primary human coronary artery smooth muscle cells; actives raise or lower the signal;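 also: MCP-1 level quantified by ELISA 24 h after dosing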
[16] = BSK_CASM3C_Proliferation: Cell Proliferation Assessment in the BioMAP Diversity Plus: CASM3C Assay (AID 2283047); conditions: primary human coronary artery smooth muscle cells;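 also: sulforhodamine B total protein stain as relative cell number at 560 nm; sub-confluent cells exposed 48 h before staining; fitted both ways against DMSO so gain or loss of cell number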
[17] = read-out: Monokine induced gamma interferon (MIG), CXCL9 (gene 4283); experiment: BSK_CASM3C_MIG: BioMAP Diversity Plus: CASM3C Assay for Monokine induced gamma interferon (MIG) Biomarker Activity (AID 2283048); conditions: primary human coronary artery smooth muscle cells; actives raise or lower the signal;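 also: MIG protein level measured by ELISA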
[18] = read-out: serum amyloid A (SAA), SAA1 (gene 6288); experiment: BSK_CASM3C_SAA: BioMAP Diversity Plus: CASM3C Assay for serum amyloid A (SAA) Biomarker Activity (AID 2283049); conditions: primary human coronary artery smooth muscle cells; actives raise or lower the signal;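 also: SAA protein level quantified by ELISA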
[19] = BSK_CASM3C_SRB: Viability Assessment in the BioMAP Diversity Plus: CASM3C Assay (AID 2283050); conditions: primary human coronary artery smooth muscle cells;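 also: total protein by SRB staining as cytotoxicity measure in parallel cultures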

Measured: AC50

O=C1OC[C@H](Cc2cccc(O)c2)[C@H]1Cc1cccc(O)c1
inactive: all assays above

C[C@@H]1CCN(C(=O)[C@H](CCCN=C(N)N)NS(=O)(=O)c2cccc3c2NC[C@H](C)C3)[C@@H](C(=O)O)C1
inactive: all assays above

O=C(Nc1ccc2c(O)c(N=Nc3ccc(N=Nc4ccc(S(=O)(=O)O)cc4)cc3)c(S(=O)(=O)O)cc2c1)c1ccccc1
active: [10] 5.36 µM and 5.91 µM
not listed: [5]
inactive: all other assays above
